What all share (test): DAPPL (digital affinity profiling via proximity ligation, sequencing); 10 mM Tris-HCl pH 7.5, 50 mM NaCl, 1 mM DTT, 4% glycerol, room temperature, 30 min; GST-TFs on glutathione beads, 16-mer random dsDNA library, 0.1% formaldehyde crosslink after washing; high values mean tight binding
One assay addresses T1, FEV (Homo sapiens, UniProt Q99581 1-238).
T1 sequence: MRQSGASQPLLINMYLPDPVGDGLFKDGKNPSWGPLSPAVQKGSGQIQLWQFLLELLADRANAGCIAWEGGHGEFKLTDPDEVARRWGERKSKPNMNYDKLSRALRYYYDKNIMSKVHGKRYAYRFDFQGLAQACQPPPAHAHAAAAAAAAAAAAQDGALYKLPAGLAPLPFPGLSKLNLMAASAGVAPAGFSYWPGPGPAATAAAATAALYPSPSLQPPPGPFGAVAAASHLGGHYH
The note with it: protein: recombinant; tags: N-terminal GST; dsDNA, one strand shown. Put shortly: (§1)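 Pools of DNA-barcoded human transcription factors, expressed in yeast as GST fusions on glutathione beads and combined with a tag-only sample, were incubated with 200 nmole of a 16-mer random double-stranded DNA library. Incubation took 30 min at room temperature in Tris/NaCl/DTT/glycerol buffer and was followed by washing, 0.1% formaldehyde crosslinking, proximity ligation (BsaI/T4 ligase, 1 h, 37 °C), PCR amplification and sequencing on an Illumina NextSeq500. Binding signal is the ratio of a hexamer's read frequency for a factor to its frequency for the tag-only sample.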

Another assay concerns the target ETV5 (Homo sapiens, UniProt P41161 1-510). The note with it: protein: recombinant; tags: N-terminal GST; dsDNA, one strand shown. Put shortly: as §1
The target of the next assay is HSF1 (Homo sapiens, UniProt Q00613 1-529). The note with it: protein: recombinant; tags: N-terminal GST; chain copies: 3; dsDNA, one strand shown. Summed up: as §1
The target in another assay is T2, SPIC (Homo sapiens, UniProt Q8N5J4 1-248).
T2 sequence: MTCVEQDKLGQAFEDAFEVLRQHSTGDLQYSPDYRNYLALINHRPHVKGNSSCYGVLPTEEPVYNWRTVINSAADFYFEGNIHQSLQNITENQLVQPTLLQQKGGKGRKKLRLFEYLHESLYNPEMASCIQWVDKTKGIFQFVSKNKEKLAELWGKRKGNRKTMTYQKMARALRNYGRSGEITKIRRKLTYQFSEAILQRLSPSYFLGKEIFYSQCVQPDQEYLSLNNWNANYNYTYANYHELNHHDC
The note with it: protein: recombinant; tags: N-terminal GST; dsDNA, one strand shown. Put shortly:
as §1

The target in a further assay is ELF4 (Homo sapiens, UniProt Q99607 1-663). The note with it: protein: recombinant; tags: N-terminal GST; dsDNA, one strand shown. Summed up: as §1
Another assay has as its target T3, ELK4 (Homo sapiens, UniProt P28324-2 1-405).
T3 sequence: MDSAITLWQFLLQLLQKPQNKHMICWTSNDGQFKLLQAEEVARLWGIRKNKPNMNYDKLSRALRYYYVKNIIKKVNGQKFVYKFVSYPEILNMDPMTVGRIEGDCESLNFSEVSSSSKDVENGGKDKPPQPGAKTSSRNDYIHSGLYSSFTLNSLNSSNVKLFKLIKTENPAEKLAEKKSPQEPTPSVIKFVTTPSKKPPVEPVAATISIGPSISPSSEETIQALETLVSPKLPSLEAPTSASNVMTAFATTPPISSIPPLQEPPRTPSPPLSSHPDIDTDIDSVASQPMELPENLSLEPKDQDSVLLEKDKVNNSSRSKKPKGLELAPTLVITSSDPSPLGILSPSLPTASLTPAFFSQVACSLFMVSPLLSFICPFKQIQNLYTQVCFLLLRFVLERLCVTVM
The note with it: protein: recombinant; tags: N-terminal GST; dsDNA, one strand shown. Summed up: as §1

For the next assay, the target named is T4, ETV2 (Homo sapiens, UniProt O00321 1-342).
T4 sequence: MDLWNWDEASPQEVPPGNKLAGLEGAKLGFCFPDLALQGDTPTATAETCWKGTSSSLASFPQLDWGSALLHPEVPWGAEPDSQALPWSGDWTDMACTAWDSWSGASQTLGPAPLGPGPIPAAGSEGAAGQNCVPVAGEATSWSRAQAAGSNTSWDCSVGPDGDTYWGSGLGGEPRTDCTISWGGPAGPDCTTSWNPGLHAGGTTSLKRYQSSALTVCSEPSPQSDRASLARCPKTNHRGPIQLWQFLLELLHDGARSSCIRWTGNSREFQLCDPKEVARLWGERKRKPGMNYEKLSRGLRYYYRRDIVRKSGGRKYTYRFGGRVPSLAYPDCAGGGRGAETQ
The note with it: protein: recombinant; tags: N-terminal GST; dsDNA, one strand shown. Summed up: as §1

The next assay deals with T5, ELF3 (Homo sapiens, UniProt P78545 1-371).
T5 sequence: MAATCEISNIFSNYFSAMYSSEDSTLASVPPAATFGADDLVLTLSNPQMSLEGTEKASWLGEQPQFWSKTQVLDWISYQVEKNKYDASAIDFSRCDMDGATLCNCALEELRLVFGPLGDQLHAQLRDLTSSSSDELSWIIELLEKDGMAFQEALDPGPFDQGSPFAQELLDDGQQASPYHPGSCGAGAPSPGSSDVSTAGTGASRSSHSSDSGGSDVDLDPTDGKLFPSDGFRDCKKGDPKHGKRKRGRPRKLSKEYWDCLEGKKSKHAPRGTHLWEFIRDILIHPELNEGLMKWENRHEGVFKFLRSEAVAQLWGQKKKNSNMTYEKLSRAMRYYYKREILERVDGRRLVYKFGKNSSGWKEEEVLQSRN
The note with it: protein: recombinant; tags: N-terminal GST; dsDNA, one strand shown. Summed up:
as §1

The next assay addresses CRX (Homo sapiens, UniProt O43186 1-299). The note with it: protein: recombinant; tags: N-terminal GST; dsDNA, one strand shown. Summed up: as §1
A further assay addresses ETV1 (Homo sapiens, UniProt P50549 1-477). The note with it: protein: recombinant; tags: N-terminal GST; dsDNA, one strand shown. Put shortly: as §1
In a further assay the target is T6, ERF (Homo sapiens, UniProt P50548 1-548).
T6 sequence: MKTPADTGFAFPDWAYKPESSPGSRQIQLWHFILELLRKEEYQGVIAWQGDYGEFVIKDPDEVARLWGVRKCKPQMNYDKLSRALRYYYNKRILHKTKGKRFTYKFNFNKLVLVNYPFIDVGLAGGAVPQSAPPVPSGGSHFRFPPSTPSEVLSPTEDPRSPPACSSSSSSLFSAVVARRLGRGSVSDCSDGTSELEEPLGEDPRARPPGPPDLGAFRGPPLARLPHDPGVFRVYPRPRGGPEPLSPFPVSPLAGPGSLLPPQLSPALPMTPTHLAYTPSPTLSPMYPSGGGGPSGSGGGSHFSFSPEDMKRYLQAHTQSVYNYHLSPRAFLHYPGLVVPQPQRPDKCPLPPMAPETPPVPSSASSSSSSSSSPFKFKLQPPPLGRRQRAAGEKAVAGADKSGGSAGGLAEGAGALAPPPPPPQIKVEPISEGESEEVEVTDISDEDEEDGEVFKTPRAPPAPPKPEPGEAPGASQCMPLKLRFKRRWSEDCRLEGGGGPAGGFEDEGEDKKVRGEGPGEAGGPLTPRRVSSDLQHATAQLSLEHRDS
The note with it: protein: recombinant; tags: N-terminal GST; dsDNA, one strand shown. Put shortly: as §1

A further assay has as its target T7, ETV3L (Homo sapiens, UniProt Q6ZN32 1-361).
T7 sequence: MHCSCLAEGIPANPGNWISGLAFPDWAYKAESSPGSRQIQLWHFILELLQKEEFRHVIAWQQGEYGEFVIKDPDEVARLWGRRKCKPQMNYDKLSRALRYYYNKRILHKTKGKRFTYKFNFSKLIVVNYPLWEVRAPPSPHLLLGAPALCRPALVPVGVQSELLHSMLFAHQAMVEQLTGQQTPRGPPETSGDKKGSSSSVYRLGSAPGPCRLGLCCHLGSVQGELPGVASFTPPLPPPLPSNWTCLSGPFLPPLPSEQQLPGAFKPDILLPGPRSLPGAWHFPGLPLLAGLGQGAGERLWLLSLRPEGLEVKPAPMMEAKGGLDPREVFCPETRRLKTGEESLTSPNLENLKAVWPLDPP
The note with it: protein: recombinant; tags: N-terminal GST; dsDNA, one strand shown. Summed up:
as §1

For a further assay, the target named is T8, ETS2 (Homo sapiens, UniProt P15036 1-469).
T8 sequence: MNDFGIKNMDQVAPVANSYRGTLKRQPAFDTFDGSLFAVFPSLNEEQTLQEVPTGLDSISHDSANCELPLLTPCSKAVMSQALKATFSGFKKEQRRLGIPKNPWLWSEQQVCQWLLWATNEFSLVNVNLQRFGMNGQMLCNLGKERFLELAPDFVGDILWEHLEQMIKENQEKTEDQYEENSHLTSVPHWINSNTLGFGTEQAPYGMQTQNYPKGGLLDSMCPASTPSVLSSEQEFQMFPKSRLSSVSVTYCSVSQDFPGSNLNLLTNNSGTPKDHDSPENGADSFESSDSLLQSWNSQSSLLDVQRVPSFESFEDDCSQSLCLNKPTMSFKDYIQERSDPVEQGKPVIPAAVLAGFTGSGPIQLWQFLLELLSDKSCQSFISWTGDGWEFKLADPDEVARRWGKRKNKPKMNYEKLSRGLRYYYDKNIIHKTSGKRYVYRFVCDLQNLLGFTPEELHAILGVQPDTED
The note with it: protein: recombinant; tags: N-terminal GST; dsDNA, one strand shown. Put shortly:
as §1

For the next assay, the target named is T9, SPDEF (Homo sapiens, UniProt O95238 1-335).
T9 sequence: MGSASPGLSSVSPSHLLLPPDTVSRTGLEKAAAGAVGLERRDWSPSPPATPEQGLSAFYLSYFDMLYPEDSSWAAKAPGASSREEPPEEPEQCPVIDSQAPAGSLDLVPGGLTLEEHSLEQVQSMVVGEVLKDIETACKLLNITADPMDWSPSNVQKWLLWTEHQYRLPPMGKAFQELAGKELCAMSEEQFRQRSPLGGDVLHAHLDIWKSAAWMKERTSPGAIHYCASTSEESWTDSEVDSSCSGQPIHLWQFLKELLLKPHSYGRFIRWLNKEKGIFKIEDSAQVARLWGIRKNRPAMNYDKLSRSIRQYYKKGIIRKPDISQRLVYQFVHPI
The note with it: protein: recombinant; tags: N-terminal GST; dsDNA, one strand shown. Put shortly:
as §1

The target of another assay is T10, ETV7 (Homo sapiens, UniProt Q9Y603 1-341).
T10 sequence: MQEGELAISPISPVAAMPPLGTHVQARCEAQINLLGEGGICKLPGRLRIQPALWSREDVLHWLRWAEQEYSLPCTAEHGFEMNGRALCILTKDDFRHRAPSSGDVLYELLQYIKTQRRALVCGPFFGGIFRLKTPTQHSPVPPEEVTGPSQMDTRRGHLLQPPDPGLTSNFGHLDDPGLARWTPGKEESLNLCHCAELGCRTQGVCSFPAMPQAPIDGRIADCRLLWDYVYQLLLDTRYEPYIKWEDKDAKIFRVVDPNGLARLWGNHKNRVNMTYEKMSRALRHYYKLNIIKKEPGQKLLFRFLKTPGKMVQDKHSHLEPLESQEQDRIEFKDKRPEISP
The note with it: protein: recombinant; tags: N-terminal GST; dsDNA, one strand shown. Put shortly: as §1

In a further assay the target is T11, ELF5 (Homo sapiens, UniProt Q9UKW6-2 1-255).
T11 sequence: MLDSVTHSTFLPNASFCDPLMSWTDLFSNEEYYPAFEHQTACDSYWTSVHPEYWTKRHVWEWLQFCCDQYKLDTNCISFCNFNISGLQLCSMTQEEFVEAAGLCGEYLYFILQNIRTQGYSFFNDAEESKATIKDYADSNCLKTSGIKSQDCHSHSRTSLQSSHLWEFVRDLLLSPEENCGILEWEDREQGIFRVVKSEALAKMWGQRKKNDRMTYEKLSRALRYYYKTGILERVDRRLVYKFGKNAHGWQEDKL
The note with it: protein: recombinant; tags: N-terminal GST; dsDNA, one strand shown. Put shortly: as §1

The target of another assay is T12, ETV3 (Homo sapiens, UniProt P41162-2 1-143).
T12 sequence: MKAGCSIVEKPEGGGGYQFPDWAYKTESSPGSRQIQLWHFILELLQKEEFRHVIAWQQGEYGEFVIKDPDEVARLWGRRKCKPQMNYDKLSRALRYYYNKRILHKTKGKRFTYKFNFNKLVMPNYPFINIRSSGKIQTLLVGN
The note with it: protein: recombinant; tags: N-terminal GST; dsDNA, one strand shown. Put shortly: as §1

The target in another assay is ETV6 (Homo sapiens, UniProt P41212 1-452). The note with it: protein: recombinant; tags: N-terminal GST; dsDNA, one strand shown. Put shortly: as §1
Sequence of ETV6 (P41212 whole entry): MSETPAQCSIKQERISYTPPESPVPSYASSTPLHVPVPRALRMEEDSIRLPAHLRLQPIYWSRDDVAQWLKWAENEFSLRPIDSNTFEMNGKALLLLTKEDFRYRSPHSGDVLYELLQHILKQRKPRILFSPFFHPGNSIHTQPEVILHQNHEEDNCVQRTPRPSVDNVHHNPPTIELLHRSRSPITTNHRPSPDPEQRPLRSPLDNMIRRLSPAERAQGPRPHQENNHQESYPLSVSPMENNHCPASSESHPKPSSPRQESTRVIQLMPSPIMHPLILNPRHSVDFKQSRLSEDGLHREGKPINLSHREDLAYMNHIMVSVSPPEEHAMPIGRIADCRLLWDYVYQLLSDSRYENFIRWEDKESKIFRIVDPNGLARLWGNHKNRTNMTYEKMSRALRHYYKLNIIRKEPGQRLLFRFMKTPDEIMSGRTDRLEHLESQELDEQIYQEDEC

Sequence of ETV5 (P41161 whole entry): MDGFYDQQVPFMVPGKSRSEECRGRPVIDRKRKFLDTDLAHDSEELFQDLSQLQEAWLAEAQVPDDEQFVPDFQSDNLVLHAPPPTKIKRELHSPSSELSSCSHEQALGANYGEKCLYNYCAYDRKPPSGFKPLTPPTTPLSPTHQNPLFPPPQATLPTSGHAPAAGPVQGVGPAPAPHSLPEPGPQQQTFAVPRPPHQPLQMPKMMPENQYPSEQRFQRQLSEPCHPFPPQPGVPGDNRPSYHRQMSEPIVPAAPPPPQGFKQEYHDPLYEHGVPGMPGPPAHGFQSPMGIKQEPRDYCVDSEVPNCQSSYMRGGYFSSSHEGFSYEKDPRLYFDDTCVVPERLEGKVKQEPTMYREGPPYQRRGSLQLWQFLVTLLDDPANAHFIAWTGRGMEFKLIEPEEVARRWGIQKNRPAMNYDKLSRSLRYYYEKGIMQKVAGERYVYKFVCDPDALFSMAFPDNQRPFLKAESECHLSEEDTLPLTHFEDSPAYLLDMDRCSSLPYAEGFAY
Sequence of ETV1 (P50549 whole entry): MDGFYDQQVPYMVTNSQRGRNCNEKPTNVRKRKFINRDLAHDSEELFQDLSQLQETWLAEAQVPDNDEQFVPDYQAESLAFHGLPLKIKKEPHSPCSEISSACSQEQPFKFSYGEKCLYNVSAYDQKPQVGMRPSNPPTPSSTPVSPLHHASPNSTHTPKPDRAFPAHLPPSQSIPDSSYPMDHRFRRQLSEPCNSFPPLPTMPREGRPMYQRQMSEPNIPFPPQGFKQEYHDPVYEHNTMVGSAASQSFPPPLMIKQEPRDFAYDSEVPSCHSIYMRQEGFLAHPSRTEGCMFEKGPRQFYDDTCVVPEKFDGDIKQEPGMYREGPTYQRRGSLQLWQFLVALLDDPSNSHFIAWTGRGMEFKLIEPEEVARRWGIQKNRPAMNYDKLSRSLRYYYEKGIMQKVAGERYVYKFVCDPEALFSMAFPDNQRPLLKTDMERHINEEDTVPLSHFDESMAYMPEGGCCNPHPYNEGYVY
Sequence of CRX (O43186 whole entry): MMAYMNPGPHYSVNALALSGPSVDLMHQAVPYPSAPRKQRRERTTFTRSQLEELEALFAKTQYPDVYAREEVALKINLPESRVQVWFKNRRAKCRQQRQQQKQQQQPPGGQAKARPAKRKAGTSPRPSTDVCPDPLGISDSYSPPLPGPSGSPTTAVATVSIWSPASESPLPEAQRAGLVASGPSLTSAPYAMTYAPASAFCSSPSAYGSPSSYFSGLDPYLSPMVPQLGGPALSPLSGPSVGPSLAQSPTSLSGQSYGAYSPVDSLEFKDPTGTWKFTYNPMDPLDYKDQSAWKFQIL
Sequence of ELF4 (Q99607 whole entry): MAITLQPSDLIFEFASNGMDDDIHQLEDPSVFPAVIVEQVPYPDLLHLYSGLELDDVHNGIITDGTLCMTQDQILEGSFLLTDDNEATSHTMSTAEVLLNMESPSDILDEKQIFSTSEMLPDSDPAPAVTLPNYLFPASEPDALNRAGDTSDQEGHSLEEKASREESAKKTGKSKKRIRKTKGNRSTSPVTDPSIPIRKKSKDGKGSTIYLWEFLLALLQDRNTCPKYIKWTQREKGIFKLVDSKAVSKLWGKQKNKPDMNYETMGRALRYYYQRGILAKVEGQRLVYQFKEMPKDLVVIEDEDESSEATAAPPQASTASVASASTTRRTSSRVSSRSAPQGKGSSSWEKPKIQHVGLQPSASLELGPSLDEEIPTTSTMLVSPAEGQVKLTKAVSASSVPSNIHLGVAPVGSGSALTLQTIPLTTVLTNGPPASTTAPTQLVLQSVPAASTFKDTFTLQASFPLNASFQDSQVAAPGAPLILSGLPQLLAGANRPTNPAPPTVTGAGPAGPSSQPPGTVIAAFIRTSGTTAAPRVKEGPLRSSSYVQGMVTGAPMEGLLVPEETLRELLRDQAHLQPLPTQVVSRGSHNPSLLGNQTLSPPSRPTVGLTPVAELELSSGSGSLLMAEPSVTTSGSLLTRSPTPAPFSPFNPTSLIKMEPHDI
Sequence of HSF1 (Q00613 whole entry): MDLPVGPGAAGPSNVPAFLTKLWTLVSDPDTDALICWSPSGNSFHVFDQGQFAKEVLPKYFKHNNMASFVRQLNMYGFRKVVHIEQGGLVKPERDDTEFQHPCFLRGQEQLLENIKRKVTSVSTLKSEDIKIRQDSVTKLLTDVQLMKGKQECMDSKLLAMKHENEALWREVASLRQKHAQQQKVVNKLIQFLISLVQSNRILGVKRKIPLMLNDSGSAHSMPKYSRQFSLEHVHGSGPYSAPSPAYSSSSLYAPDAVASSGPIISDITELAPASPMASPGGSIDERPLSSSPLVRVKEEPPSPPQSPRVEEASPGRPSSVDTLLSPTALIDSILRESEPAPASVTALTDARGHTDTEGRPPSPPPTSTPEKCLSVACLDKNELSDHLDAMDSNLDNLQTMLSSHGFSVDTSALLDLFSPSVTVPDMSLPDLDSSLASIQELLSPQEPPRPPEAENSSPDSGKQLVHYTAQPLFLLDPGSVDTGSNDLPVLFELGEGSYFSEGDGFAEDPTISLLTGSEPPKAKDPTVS

Take GTCTCG: the binding signal with FEV is 1.3 fold enrichment (6-mer frequency, TF over GST control); in the assay with ETV5, 1.25 fold enrichment (6-mer frequency, TF over GST control); with HSF1 it was 1.55 fold enrichment (6-mer frequency, TF over GST control); with SPIC, 1.21 fold enrichment (6-mer frequency, TF over GST control); with ELF4, 1.43 fold enrichment (6-mer frequency, TF over GST control); in the assay with ELK4, 1.3 fold enrichment (6-mer frequency, TF over GST control). In addition, the binding signal in the assay with ETV2 is 1.03 fold enrichment (6-mer frequency, TF over GST control); with ELF3, 1.35 fold enrichment (6-mer frequency, TF over GST control); in the assay with CRX it was 1.06 fold enrichment (6-mer frequency, TF over GST control); in the assay with ETV1, 1.35 fold enrichment (6-mer frequency, TF over GST control); in the assay with ERF, 1.29 fold enrichment (6-mer frequency, TF over GST control); in the assay with ETV3L it was 1.29 fold enrichment (6-mer frequency, TF over GST control). Besides, the binding signal with ETS2 was 1.37 fold enrichment (6-mer frequency, TF over GST control); with SPDEF, 1.09 fold enrichment (6-mer frequency, TF over GST control); with ETV7, 1.28 fold enrichment (6-mer frequency, TF over GST control); with ELF5, 1.26 fold enrichment (6-mer frequency, TF over GST control); with ETV3, 1.33 fold enrichment (6-mer frequency, TF over GST control); with ETV6, 1.32 fold enrichment (6-mer frequency, TF over GST control).
